# Bioassay records deposited in PubChem BioAssay by The Scripps Research Institute Molecular Screening Center.
# Only some compounds are listed: those with a hit (about 3.4% of all), similar ones and a draw of the others.
# GPR151 activ = activators of human GPR151 | Q8TDV0 | PathHunter beta-arrestin GPR151 cells, luminescence | activation, % at 11.2 µM | 650,000 compounds, 1% hits | AID 1508602; in the data active = activation above about 4.9%;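 note: 0% = median of compound wells and 100% = cells with positive control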
# MITF inh = human MITF inhibition, primary screen; AlphaScreen MITF homodimerization, bead proximity signal; O75030; AID 1259374; inhibition, % at 2.6 µM; 650,000 compounds, 0.91% hits; in the data active = inhibition above about 50%;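 note: 0% = vehicle wells with protein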
# Target sequence (O75030 whole entry, looked up): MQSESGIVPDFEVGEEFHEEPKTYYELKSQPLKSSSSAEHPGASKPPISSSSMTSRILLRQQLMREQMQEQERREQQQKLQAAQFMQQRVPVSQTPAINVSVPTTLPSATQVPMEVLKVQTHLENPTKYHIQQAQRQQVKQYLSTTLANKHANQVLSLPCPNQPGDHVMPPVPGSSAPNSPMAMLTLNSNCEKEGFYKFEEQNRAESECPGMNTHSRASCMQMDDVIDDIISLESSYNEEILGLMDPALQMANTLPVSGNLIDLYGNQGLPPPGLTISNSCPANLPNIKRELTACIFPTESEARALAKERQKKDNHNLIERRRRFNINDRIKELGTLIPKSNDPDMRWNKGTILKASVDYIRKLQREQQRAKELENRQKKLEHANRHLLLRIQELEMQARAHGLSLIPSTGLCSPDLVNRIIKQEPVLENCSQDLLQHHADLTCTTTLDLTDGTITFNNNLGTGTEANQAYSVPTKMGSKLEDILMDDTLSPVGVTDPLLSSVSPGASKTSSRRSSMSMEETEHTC
# TEAD-YAP block = TEAD-YAP interaction inhibition. HEK-TIYL cells, TEAD-Gal4/YAP UAS-luciferase luminescence. inhibition, % at 9.12 µM. 640,000 compounds, 1.4% hits; in the data active = inhibition above about 32%;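 note: 0% = median of test compound wells and 100% = reference inhibitor wells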
# FBW7 act = human FBW7 E3 ligase activation, primary screen. AID 1259310. AlphaScreen FBW7–phospho-cyclin E peptide binding, activator screen. normalized activity (activation), % at 26.1 µM. 650,000 compounds, 0.13% hits; in the data active = normalized activity above about 1.9%;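 note: purified mutant Fbw7 with reduced substrate affinity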
# Active calls of the source: *.
SMILES,GPR151 activ,MITF inh,TEAD-YAP block,FBW7 act
O=C(OCc1cc(=O)n2c(n1)sc1ccccc12)C12CC3CC(CC(O)(C3)C1)C2,-1,19,75*,0
COc1cc(-c2cnc3ccc(NCc4cccs4)nn23)ccc1O,0,0,40*,0
CCc1ccc(N2CC(C(=O)Nc3ccc4ccccc4c3)CC2=O)cc1 (configuration not stated),0,7,-5,0
O=c1[nH]c2ccc(S(=O)(=O)NCCO)cc2[nH]1,-1,2,3,0
COc1ccccc1C1SCCN1S(=O)(=O)c1ccc([N+](=O)[O-])cc1 (configuration not stated),1,2,6,4.4*
CCN(CC)CCn1c2ccccc2c2nc3ccccc3nc21,-1,2,76*,0
CC(=O)NC(c1ccccc1)c1cc(Cl)c2cccnc2c1O (configuration not stated),0,63*,76*,0
Fc1ccc(-c2cn3c4c(sc3n2)CCCC4)cc1,-10,-10,52*,0
CCOC(=O)C1CCN(C(=O)/C=C/c2ccccc2)CC1,-1,-2,-44,0
COc1cccc(-n2c(SCC(=O)N3CCCC3)nc3n[nH]c(C)c3c2=N)c1,-1,15,43*,0
Cc1ccc(N(CCC(N)=O)C(=O)CCl)cc1,0,-1,76*,0
O=C(/C=C\c1ccco1)Nc1cc([N+](=O)[O-])ccc1F,1,10,60*,0
c1cc(-n2cnc(N3CCOCC3)n2)ccc1Nc1ncc2cc(-c3cn[nH]c3)ccc2n1,-2,40,-6,1
Cc1ncc([N+](=O)[O-])n1S(=O)(=O)c1cccc2ccccc12,0,0,5,2.3*
COc1ccc(OC)c(/C=C2\C(=O)ON=C2c2ccccc2)c1,0,77*,-8,0
Cc1cc(/C=C2\SC(=Nc3ccccc3Cl)NC2=O)c(C)n1-c1ccccc1,2,-2,48*,0
COc1ccc(-c2c(C#N)c(N)[nH]c(=S)c2C#N)cc1OC,0,8,3,0
CN1CCN(Cc2c(O)ccc3c(CN4CCN(C)CC4)c(O)ccc23)CC1,-1,-8,1,0
O=C(c1ccccc1)N1CCN(Cc2ccccc2)CC1,4,13,4,0
COc1cccc(CC2(CO)CCCN(C(=O)c3ccc(N4CCOCC4)cc3)C2)c1 (configuration not stated),1,-1,-14,0
Cc1cc(OCC(=O)Nc2nccs2)ccc1C(C)C,-1,-4,61*,0
CC(C)(C)C1CCc2c(sc(NC(=O)c3ccco3)c2C(=O)O)C1 (configuration not stated),-1,2,90*,0
c1cn2c(-c3ccsc3)cnc2c(Nc2ccc3[nH]ccc3c2)n1,-1,4,56*,0
O=c1oc2cc(Cl)c(O)cc2s1,1,19,-2,-1
O=C(/C=C/Nc1cccc(Br)c1)c1cccs1,-1,-10,-55,0
SMILES,GPR151 activ,MITF inh,TEAD-YAP block,FBW7 act
COc1ccc(C(NC(C)=O)c2cc(Cl)c3cccnc3c2O)cc1OC (configuration not stated),0,21,4,0
c1cc(-c2ccc3cnc(Nc4ccc(-n5cnc(N6CCOCC6)n5)cc4)nc3c2)c[nH]1,4,6,53*,-1
CCN1/C(=C/c2ccc3cc(C)ccc3[n+]2CC)C=Cc2ccccc21,-1,8,92*,-1
O=C(O)CCC(=O)N1N=C(c2c(-c3ccccc3)c3cc(Br)ccc3[nH]c2=O)CC1c1ccccc1F (configuration not stated),-2,4,-8,2
O/N=C/c1ccc[n+](C/C=C/c2ccccc2)c1,-1,16,3,0
c1ccc2[nH]c(CNc3nc(N4CCN(Cc5ccc6c(c5)OCO6)CC4)nc4c3ncn4C3CCCCC3)nc2c1,3,-1,41*,0
O=C(NCC(O)C(=O)N1CCOCC1)c1cc(Nc2ccc3[nH]ncc3c2)ccn1 (configuration not stated),-1,0,4,0
c1ccc(CNc2ccnc3c(-c4ccoc4)cnn23)nc1,-1,42,-13,-2
CCC(C)Nc1ncnc2c1cnn2-c1ccc(Cl)cc1 (configuration not stated),-1,-2,37*,0
Cc1ccc(C)c(NC(=O)CN(C)S(=O)(=O)c2cnc[nH]2)c1,0,4,1,0
NC(C(=O)N1CCC(Nc2ccc3cnccc3c2)CC1)c1ccc(-c2ccccc2)cc1 (configuration not stated),-1,-12,-18,0
CCOC(=O)N1CCN(c2c(NCCCN(CC)c3cccc(C)c3)c(=O)c2=O)CC1,1,68*,6,0
Cc1ccc(-c2csc(NC(=O)c3ccccc3C(=O)O)n2)cc1,0,7,-6,0
CC1CCc2nc(/C(C#N)=C\c3ccco3)sc2C1 (configuration not stated),-1,-2,70*,0
COc1ccc(OCCOc2c(Br)cc(/C=C3/C(=N)N4N=C(C)SC4=NC3=O)cc2OC)cc1,-2,-22,-28,0
Cc1ccc(N(C(=O)c2cccc(N)c2)c2ccc3ccccc3c2)cc1,0,11,-15,0
COc1cc2ccccc2cc1C(=O)OCC#N,4,-4,2,0
N#Cc1ccccc1S(=O)(=O)NCC(=O)Nc1ccc2c(c1)OCO2,0,4,44*,0
Oc1ccc(-c2cnc3c(N4CCOCC4)nccn23)cc1,-1,45,79*,0
COc1cccc(/C=N/NC(=O)c2cc(Br)ccc2OC(C)C)c1O,-2,14,78*,0
CNC(=O)c1ccc2c(c1)N=C(C)c1c(C)ccc(C)c1S2,1,20,48*,1
O=C1CCCN1c1nc(-c2ccc(-c3ccccc3)cc2)cs1,-1,1,-12,0
O=[N+]([O-])c1ccccc1-c1cnn(-c2ccccc2)c1,-1,9,-52,0
COc1cc(C(=O)Oc2ccc3c(=O)c(Oc4cc(C)cc(C)c4)coc3c2)cc(OC)c1OC,1,3,2,0
O=[N+]([O-])c1ccc(-c2nc3c4ccccc4nc(SCc4ccc(Cl)cc4)n3n2)cc1,0,5,2,0
SMILES,GPR151 activ,MITF inh,TEAD-YAP block,FBW7 act
COc1ccc(NC(=O)NCc2ccncc2)cc1,2,-4,-4,0
C=CCOc1ccc(/C(O)=C2/C(=O)C(=O)N(CCCN3CCOCC3)C2c2ccc(OC)cc2)c(C)c1 (configuration not stated),0,3,-7,0
COc1cc(C2C(C#N)=C(N)N(c3ccc(Br)cc3)C3=C2C(=O)CCC3)cc(OC)c1OC (configuration not stated),-1,10,20,0
CC(=O)N(/C=C1\Sc2ccccc2C1=O)c1ccc(C)cc1,-3,14,70*,0
C=CCN1C(=O)C(=O)c2cc(Br)ccc21,0,16,62*,0
COCCn1c(C)cc(C(=O)COC(=O)c2ccccc2Nc2ccccc2)c1C,-1,13,75*,0
Cc1ccccc1Cc1c(C)nc2nc(SCC(=O)Nc3cccc(Cl)c3)nn2c1C,0,0,27,-1
